Sm TGR block: blocks Schistosoma mansoni thioredoxin glutathione reductase. Q962Y6. 3% of 360,000 active. Potency, µM (top dose mostly 114 µM), inactives show at the top dose activity change, negative = inhibition, usual class: inhibitors. purified TGR, DTNB reduction, TNB absorbance 405 nm; also: potency is read from the fitted curve at half-maximal effect; % is scaled to controls: 0 for no effect and ±100 for the full control effect; nearly all actives have a fitted effect of over 60% in size
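First, TGR (20 nM dispensed) and NADPH were mixed with compound. Second, a 15 min room-temperature incubation followed. Third, further NADPH and then DTNB were added to start the reaction. Finally, TNB absorbance was monitored kinetically.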
HCV inh: HCV inhibition | Huh7.5.1 HCVcc-Cre infection, luciferase reporter, 44 h | Potency, µM (titrated, usually from 41.8 µM), for inactives: at the highest dose activity change, negative = inhibition, usual class: inhibitors | 3.4% of 340,000 active | AID 651820; also: potency is read from the fitted curve at half-maximal effect; % is scaled to controls: 0 for no effect and ±100 for the full control effect
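Antiviral activity was scored by luciferase reporter output from cells infected with HCVcc-Cre (~0.5 moi) in presence of compound, 44 h infection period, cells seeded 1,000/well 4 h prior.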
SARS PLP yeast: blocks SARS-CoV papain-like protease in a yeast assay; S. cerevisiae expressing SARS-CoV PLpro, growth rescue; Potency, µM (titrated, usually from 32.9 µM), for the others: at the highest dose activity, positive = growth rescue, actives largely listed as activators; 0.19% of 330,000 active; calls by dose curve; also: potency is read from the fitted curve at half-maximal effect; 0% is about no effect; nearly all actives have a fitted effect of over 55% in size
HCMV inh: blocks human cytomegalovirus replication | HFF cells, HCMV-luciferase reporter, 72 h; active compounds read low | activity change, negative = inhibition, % at 57.5 µM | 4.5% of 410,000 active | AID 1259415; in the data active = activity change below about -60%; inconclusive = no clear call, values can overlap the other calls; inactive = above about -39%; also: % is scaled to controls: 0 for no effect and ±100 for the full control effect
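Screen run at 2 compound doses on HFFs infected with reporter HCMV, MOI 1 PFU/cell. Luciferase activity from cell lysates at 72 h post infection gave inhibition relative to buffer-only and Salinomycin wells.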
Pf growth 96h: P. falciparum growth inhibition at 96 hour, primary screen for plastid delayed-death inhibitors; 6.9% of 320,000 active; Potency, µM (highest dose often 28.7 µM), inactives show at the highest dose activity change, negative = inhibition, hits mostly inhibitors; P. falciparum luciferase reporter growth, 96 h; also: potency is read from the fitted curve at half-maximal effect; % is scaled to controls: 0 for no effect and ±100 for the full control effect
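Erythrocytes infected with luciferase-expressing P. falciparum were dispensed at 2% hematocrit and 0.05% parasitemia (final), then incubated with compounds 96 hours at 37 C in 5% CO2. Luminescence after detection reagent addition reported growth.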
Pf growth 48h: inhibits P. falciparum growth in the first generation, 48 h | P. falciparum luciferase growth in erythrocytes, 48 h | Potency, µM (titrated, usually from 28.7 µM), without a hit: top-dose activity change, negative = inhibition, usual class: inhibitors | 5.9% of 310,000 active; also: potency is read from the fitted curve at half-maximal effect; % is scaled to controls: 0 for no effect and ±100 for the full control effect
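Luciferase-expressing P. falciparum in infected erythrocytes (2% hematocrit, 0.1% parasitemia final) in RPMI 1640/0.5% Albumax were exposed to compound for 48 hours at 37 C, 5% CO2; growth read as luminescence.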
* hit, by the source's call; [ ] = dose if it differs, or a comment. An excerpt weighted towards active compounds, which were near 15% of everything screened. Unless noted, calls follow the shape of the dose curve; as a rule, active = well fitted curve in the direction sought with a large enough effect; inconclusive = small, poorly fitted or top-dose-only effect, or another doubt; inactive = no such curve, though single readings can be large; an effect the other way counts as inactive or inconclusive.

What do the screens show for `COc1ccc(OC(=O)c2cn(-c3cccc(OC)c3)c(=O)c3ccccc23)cc1`?
Sm TGR block: 12%; HCMV inh: inconclusive

Results for CC(O)(c1cccnc1)c1nc(-c2cccc(C(F)(F)F)c2)cs1 (centres undefined) ?
HCMV inh: -3

What do the screens show for `Cc1cc(C)c2c(-n3cccc3)nn(CC#N)c2n1`?
Sm TGR block: 3%; HCV inh: -11%; SARS PLP yeast: 0%; HCMV inh: -23; Pf growth 96h: inconclusive; Pf growth 48h: 5%

Results for CC(C)c1nc(SCc2c(F)cccc2Cl)c2c(=O)n(C)c(=O)n(C)c2n1 ?
Sm TGR block: 5%; HCV inh: inconclusive; SARS PLP yeast: 2%; Pf growth 96h: inconclusive; Pf growth 48h: inconclusive

How did COCCCNC(=O)c1ccc(N(C)S(C)(=O)=O)cc1 do in these assays?
Sm TGR block: 28µM*; HCV inh: -2%; SARS PLP yeast: 8%; HCMV inh: -9; Pf growth 96h: 31%; Pf growth 48h: 14%

What do the screens show for `O=C(NNS(=O)(=O)c1ccc([N+](=O)[O-])cc1)c1ccncc1`?
Sm TGR block: -4%; HCV inh: 16%; SARS PLP yeast: 0%; HCMV inh: -4; Pf growth 96h: inconclusive; Pf growth 48h: 17%

Results for COc1cc(/C=N/NC(=O)c2cccc(NC(=O)c3ccccc3C)c2)ccc1O ?
Sm TGR block: -2%; HCV inh: -12%; SARS PLP yeast: -3%; HCMV inh: 14; Pf growth 96h: inconclusive; Pf growth 48h: -9%

What do the screens show for `Oc1cc(CNC2CCCCC2)c(O)cc1CNC1CCCCC1`?
HCV inh: -21%; HCMV inh: -18

How did COc1ccc(OC2CCN(S(=O)(=O)c3ccc(C(C)=O)cc3)CC2)cc1 do in these assays?
Sm TGR block: 3%; HCV inh: 13µM*; SARS PLP yeast: -2%; HCMV inh: -63*; Pf growth 96h: 29%; Pf growth 48h: inconclusive

Results for CC(=O)Nc1ccc(NC(=O)c2c([N+](=O)[O-])cnn2C)cc1 ?
Sm TGR block: -4%; HCV inh: 10%; SARS PLP yeast: 18%; HCMV inh: 22; Pf growth 96h: inconclusive; Pf growth 48h: 5%

Results for COc1cc(C(=O)NN2C(=O)NC3(CCC(C)CC3)C2=O)ccc1OC(F)F (centres undefined) ?
HCV inh: -22%; SARS PLP yeast: -2%; HCMV inh: -9

How did C/C(CC(=O)Nc1ccc2c(c1)OCO2)=N\NC(=O)c1ccccc1N do in these assays?
Sm TGR block: inconclusive; HCV inh: -10%; SARS PLP yeast: 0%; HCMV inh: 86; Pf growth 96h: inconclusive; Pf growth 48h: inconclusive

Results for Cc1ccc(NS(=O)(=O)c2ccc(C(=O)N3CCCCCCC3)cc2)cc1 ?
Sm TGR block: 0%; HCV inh: -6%; SARS PLP yeast: -3%; HCMV inh: -26; Pf growth 96h: 2.1µM*; Pf growth 48h: inconclusive

Results for CCN(CC)CCN(C(=O)CCS(=O)(=O)c1ccccc1)c1nc2cc(OC)c(OC)cc2s1 ?
Sm TGR block: 14µM*; HCV inh: 6%; SARS PLP yeast: 8%; HCMV inh: 7; Pf growth 96h: 23%; Pf growth 48h: 2%

How did Cc1ccc(CNC(=O)c2ccc(N3CCC4(CC3)CC(c3ccccc3)=NO4)c(NC(=O)c3cccc(C)c3)c2)cc1 do in these assays?
Sm TGR block: -2%; HCV inh: 11%; SARS PLP yeast: 0%; HCMV inh: -21; Pf growth 96h: inconclusive; Pf growth 48h: 4.1µM*

Results for CCCCN(C)CC(O)Cn1cc(/C=C/C(=O)c2ccc(OC)c(OC)c2)c2ccccc21 (centres undefined) ?
Sm TGR block: -3%; HCMV inh: -108*

How did CCc1c(C)nc2ncnn2c1N1CCC(C(=O)Nc2ccc(C)cc2)CC1 do in these assays?
Sm TGR block: 32%; HCV inh: inconclusive; SARS PLP yeast: -3%; HCMV inh: -86*; Pf growth 96h: 12µM*; Pf growth 48h: inconclusive

What do the screens show for `Cc1cc2occ(CC(=O)N(C)CC(=O)Nc3ccc(F)cc3)c2cc1C`?
Sm TGR block: -9%; HCV inh: inconclusive; SARS PLP yeast: -3%; HCMV inh: 9; Pf growth 96h: 16%; Pf growth 48h: -7%

What do the screens show for `COc1ccc(N2CCN(S(=O)(=O)c3ccc(C4CCCCC4)cc3)CC2)cc1`?
Sm TGR block: -9%; HCMV inh: 2

Results for Nn1c(COc2ccccc2F)nnc1SCC(=O)NC1CCCCC1 ?
Sm TGR block: -16%; HCV inh: 8%[8.37 µM]; SARS PLP yeast: 0%; HCMV inh: -20; Pf growth 96h: -6%; Pf growth 48h: 57%

What do the screens show for `CCOC(=O)C(C)c1c(C(=O)c2ccc(C)nc2)c2ccccc2n1C` (centres undefined)?
Sm TGR block: 0%; SARS PLP yeast: -2%; HCMV inh: 17; Pf growth 96h: 4.7µM*; Pf growth 48h: 3.7µM*

Results for CC(=O)Nc1ccc(OCC(=O)Nc2ccc(Cl)c(S(=O)(=O)N3CCOCC3)c2)cc1 ?
HCV inh: inconclusive; SARS PLP yeast: 4%; HCMV inh: -71*

What do the screens show for `CCN1CCN(CCCNC(=O)c2ccc3c(=O)n(CCc4ccccc4)c(=O)[nH]c3c2)CC1`?
Sm TGR block: -5%; HCV inh: 10µM*; SARS PLP yeast: 0%; HCMV inh: 33; Pf growth 96h: inconclusive; Pf growth 48h: inconclusive

Results for O=C(Cn1cc([N+](=O)[O-])cn1)NCCc1c[nH]c2ccccc12 ?
Sm TGR block: 1%; HCV inh: 17%; SARS PLP yeast: 1%; HCMV inh: inconclusive; Pf growth 96h: inconclusive; Pf growth 48h: 15%

How did Cc1cccc(Cc2c(C)nc3nc(SCC(=O)NCc4ccco4)nn3c2C)c1 do in these assays?
Sm TGR block: 35µM*; HCV inh: inconclusive; SARS PLP yeast: 4%; HCMV inh: 33; Pf growth 96h: 5%; Pf growth 48h: 0%

How did CCCNC(=O)C1(CC2CC(c3ccccc3)=NO2)CCN(C(=O)OC(C)(C)C)CC1 (centres undefined) do in these assays?
HCV inh: -4%; HCMV inh: 23

How did O=C(Nc1ccccn1)c1cccs1 do in these assays?
Sm TGR block: 0%; HCV inh: 3%; HCMV inh: 39; Pf growth 96h: 143%; Pf growth 48h: 145%

What do the screens show for `CC(C)(C)c1cc(NCc2ccccn2)n2ncc(-c3ccc(Cl)cc3)c2n1`?
Sm TGR block: 0%; HCV inh: inconclusive; SARS PLP yeast: 0%; HCMV inh: -15; Pf growth 96h: inconclusive; Pf growth 48h: 3.3µM*

Screening results (PubChem BioAssay)
